Reference: PubChem BioAssay AID430 (Sanford-Burnham Center for Chemical Genomics, 2006)
The campaign covered roughly 63,000 compounds. About 1,100 (1.7%) were called active. The sample as a whole holds a higher share of actives than the screen did. Entries with a potency or affinity are not part of this list. Unmarked numbers belong to inactive results. Cut-off read from the data, not from the text of the source: active = cytotoxicity above about 50%; inactive = the rest.

Experiment: cytotoxicity in HPDE-C7 cells, cell-based, fluorescence, HTS (AID 430);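 note: cells exposed to compound for 48 hours before viability readout; 0% = vehicle and 100% = reference cytotoxic drug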
Conditions: HPDE-C7 pancreatic duct cells viability, at 10 µM, hits give high values

Going from `Cc1c(C(=O)OC2CCC(C)CC2)[nH]c2c1C(=O)CCC2` (configuration not stated) to `Cc1c(C(=O)OC2CCCCC2)[nH]c2c1C(=O)CC(C)(C)C2`, the cytotoxicity rises from -8.8% to -3.5%.

Going from `CCOC(=O)c1[nH]c2c(c1C)C(=O)CC(c1ccc(OC)c(OC)c1)C2` (configuration not stated) to `CCOC(=O)c1[nH]c2c(c1C)C(=O)CC(c1ccc(OCC)c(OC)c1)C2` (configuration not stated), the cytotoxicity rises from -13.8% to -5%.

Compared with `CCC(C)OC(=O)c1[nH]c2c(c1C)C(=O)CC(c1ccc(N(C)C)cc1)C2` (configuration not stated), `C/C=C/COC(=O)c1[nH]c2c(c1C)C(=O)CC(c1ccc(N(C)C)cc1)C2` (configuration not stated) is higher in cytotoxicity: 11.5% for the first, 11.6% for the second.

First: COc1ccc(CCNS(=O)(=O)c2cccc(S(=O)(=O)N3CCCC3)c2)cc1OC
Second: COc1ccc(-c2ccc(NCCC3=CCCCC3)nn2)cc1OC
The cytotoxicity of the first is lower: -3.9% for the first, 18.1% for the second.

First: Cc1cc(SCNC(=O)c2ccccc2)ncn1
Second: O=C(NCc1nc2ncc(Br)cc2[nH]1)c1ccccc1
The cytotoxicity of the first is lower: -13% for the first, -4.4% for the second.

Compared with `COc1ccc(N2CCN(c3oc(COc4ccccc4)nc3C#N)CC2)cc1`, `COc1cccc(OCc2nc3ccccc3[nH]2)c1` is higher in cytotoxicity: -8.8% for the first, -1.9% for the second.

Going from `O=C(O)c1cccc(CN2C(=O)SC(Nc3ccccc3)C2=O)c1` (configuration not stated) to `O=C(CC1SC(=Nc2ccccc2)N(CCCCO)C1=O)NCc1ccccc1` (configuration not stated), the cytotoxicity falls from -3.2% to -10.8%.

Compared with `CN(C)C(=O)COn1c(SCC(=O)N(C)C)nc2ccccc2c1=O`, `CC(=O)Oc1cc2c(C(C)=O)coc2c2ccccc12` is higher in cytotoxicity: -6.6% for the first, 4.5% for the second.

Going from `COc1ccc(C2C3=C(CC(C)(C)CC3=O)Nc3n[nH]c(C)c32)cc1` (configuration not stated) to `CC1(C)CC(=O)C(C=Nc2ccccc2)=C(O)C1`, the cytotoxicity rises from -9.3% to 2%.

Going from `CCOc1cccc(C(=O)Nc2cc(-c3nn4c(C)nnc4s3)ccc2C)c1` to `COc1ccc(-c2nnc(NC(=O)c3ccccc3C)o2)cc1`, the cytotoxicity rises from -4.1% to 1.9%.

First: O=C(O)C1CCC(CNCc2cccnc2)CC1 (configuration not stated)
Second: O=C(CC1COc2ccccc2O1)NC1CCCCC1 (configuration not stated)
The cytotoxicity of the first is lower: -8.3% for the first, -3.9% for the second.

First: Cc1ccc(SCCC(=O)NCC2CCCO2)cc1 (configuration not stated)
Second: COc1ccc(C(=O)N(Cc2nc(-c3ccc(C)cc3)no2)C2CCCCC2)cc1OC
The cytotoxicity of the first is lower: -5.9% for the first, 9.2% for the second.

First: O=C(NCc1ccco1)c1ccc(S(=O)(=O)N2CCCc3ccccc32)cc1
Second: O=C(Nc1ccc(S(=O)(=O)N2CCCc3ccccc32)cc1)C1CCCO1 (configuration not stated)
The cytotoxicity of the first is lower: -2.8% for the first, 3% for the second.

Compared with `COc1ccc(-c2nnc(NC(=O)c3ccc(S(=O)(=O)N4CCc5ccccc5C4)cc3)o2)cc1`, `COc1ccc(-c2nnc(NC(=O)c3ccc(S(=O)(=O)N4COCC4(C)C)cc3)o2)cc1` is lower in cytotoxicity: 40.7% for the first, 28.7% for the second.

Compared with `COc1cc(OC)cc(-n2c3nc4ccccc4nc3c3c(=O)n(CC4CCCO4)cnc32)c1` (configuration not stated), `COc1ccc(C(=O)NCCn2cc(SCC(=O)Nc3cc(C)on3)c3ccccc32)cc1OC` is lower in cytotoxicity: -11.1% for the first, -41% for the second.

First: COc1ccc(OC)c(NC(=O)C2=C(C)Nc3ncnn3C2c2cccs2)c1 (configuration not stated)
Second: COc1ccccc1NC(=O)CSc1nnnn1-c1ccc2c(c1)OCO2
The cytotoxicity of the first is higher: 4.9% for the first, -9.1% for the second.

First: CCCCOCCCNC(=O)Cc1cccs1
Second: C=CCn1c(SCC(=O)NCCOC)nc2scc(-c3ccco3)c2c1=O
The cytotoxicity of the first is lower: -16.7% for the first, -6.7% for the second.

First: COc1ccccc1N1CCN(C(=O)N2CCOCC2)CC1
Second: CC(C)N1C(=O)CCC1C(=O)N1CCN(c2ccccn2)CC1 (configuration not stated)
The cytotoxicity of the first is lower: -6.9% for the first, 9.8% for the second.

Compared with `Cc1cc(N2CCN(C/C=C/c3ccccc3)CC2)n2ncnc2n1`, `Cc1cccc(CN2CCN(c3ccccn3)CC2)c1` is lower in cytotoxicity: -6.5% for the first, -18.2% for the second.

First: O=C(NC1c2ccccc2-c2ccccc21)N1CCOCC1
Second: Cc1cc(NC(=O)c2ccccc2-c2ccccc2C(=O)O)no1
The cytotoxicity of the first is lower: 1.5% for the first, 5.8% for the second.

Compared with `CCCOC(=O)CSC1=C(C#N)C(c2ccccc2OCC)C(C#N)C(=O)N1` (configuration not stated), `CCN(CC)C(=O)CSC(=Nc1ccccc1F)NC#N` is lower in cytotoxicity: 5.1% for the first, 3.7% for the second.

Going from `Cc1cc(NC(=O)CCc2ccc(C)o2)no1` to `CCCC(=O)Nc1nnc(-c2ccc(Cl)s2)o1`, the cytotoxicity rises from -11.8% to 1.2%.

Going from `CC(=O)C(C)Oc1ccc2c3c(c(=O)oc2c1)CCCCC3` (configuration not stated) to `Cn1c(NCCO)nc2c(c1=O)C1(CCCCC1)Cc1ccccc1-2`, the cytotoxicity rises from -15.5% to 8.3%.

Going from `c1ccc(-c2nnc(N3CCN(c4ccccn4)CC3)c3ccccc23)cc1` to `Cc1ccc(-c2nnc(N3CCN(S(C)(=O)=O)CC3)c3ccccc23)cc1`, the cytotoxicity falls from 5.2% to -1.3%.

Compared with `O=C(OCC(=O)N1CCN(C(=O)c2ccco2)CC1)c1ccccc1C(=O)c1ccc(Cl)cc1`, `Cc1cccc(CN2CCN(C(=O)c3ccccc3F)CC2)c1` is higher in cytotoxicity: -5% for the first, 5.3% for the second.

Compared with `CN1CCCN(C(c2ccccc2)c2ccc(Cl)cc2)CC1` (configuration not stated), `O=S(=O)(CCN1CCN(C(c2ccccc2)c2ccccc2)CC1)C(F)(F)F` is lower in cytotoxicity: 12.4% for the first, -0.3% for the second.

Compared with `Fc1ccc(OCc2nc(-c3ccc(Br)o3)no2)c(F)c1`, `COc1ccccc1-c1nc(-c2cccc(C)c2)no1` is higher in cytotoxicity: 6.5% for the first, 9.9% for the second.

Going from `Cc1ccc(-n2c(SCC(N)=O)nnc2-c2cccnc2)c(C)c1` to `Cc1ccc(-c2csc3nnc(SCC(=O)N4CCN(Cc5ccccc5)CC4)n23)cc1`, the cytotoxicity rises from -1.8% to 4.7%.

Compared with `FC(F)(F)c1ccc2c(c1)nc1n2CCCC1`, `CCc1nnc(NC(=O)c2ccc(S(=O)(=O)N3CCCCC3C)cc2)s1` (configuration not stated) is higher in cytotoxicity: -20.5% for the first, -15% for the second.

Going from `CCC1CCCCN1S(=O)(=O)c1ccc(C(=O)Nc2nnc(-c3cccs3)o2)cc1` (configuration not stated) to `CC1CCCCN1S(=O)(=O)c1ccc(NC(=O)c2cccc(-n3cnnn3)c2)cc1` (configuration not stated), the cytotoxicity falls from 37.7% to 30%.

Compared with `CN1CCN(S(=O)(=O)c2ccc(NC(=O)c3cccs3)cc2)CC1`, `CC1CCN(S(=O)(=O)c2ccc(NC(=O)c3cccs3)cc2)CC1` is higher in cytotoxicity: -7.7% for the first, 19.6% for the second.

Compared with `O=C(Nc1nnc(-c2ccccc2Cl)o1)c1cccnc1`, `c1ccc(-c2nn3c(Cn4nnc5ccccc54)nnc3s2)nc1` is lower in cytotoxicity: 39.4% for the first, -48.7% for the second.

Going from `O=C(Nc1ccon1)c1ccc2c(c1)OCO2` to `CCCOC(=O)C1C2C=CC3(CN(c4ccc(Cl)c(F)c4)C(=O)C13)O2` (configuration not stated), the cytotoxicity falls from -3.5% to -15.1%.

First: CC(C)N1C(=O)CCC1C(=O)NC1CCCC1 (configuration not stated)
Second: O=c1[nH]c(NCCO)nc2c1C1(CCCCC1)Cc1ccccc1-2
The cytotoxicity of the first is lower: -3.8% for the first, 13.1% for the second.

Going from `CCOC(=O)CSc1nnc(-c2ccc(S(=O)(=O)N3CCC(C)CC3)cc2)o1` to `COCCn1c(C)cc(C(=O)COC(=O)CCc2ccc(S(=O)(=O)N3CCOCC3)cc2)c1C`, the cytotoxicity falls from 2% to -9.3%.

Going from `Cc1nc2ccccn2c(=O)c1CCN1CCC(C(=O)c2ccc(F)cc2)CC1` to `O=c1cc(CN2CCN(c3ccc(F)cc3)CC2)nc2sccn12`, the cytotoxicity rises from -14.3% to -3.4%.

Compared with `C=CCOC(=O)c1[nH]c2c(c1C)C(=O)CC(c1cc(OC)c(OC)c(OC)c1)C2` (configuration not stated), `COc1ccc(C2c3c(oc4c(C)cc(C)cc4c3=O)C(=O)N2Cc2cccnc2)cc1OC` (configuration not stated) is higher in cytotoxicity: -23.8% for the first, 43.3% for the second.

Compared with `CCN1CCN(CC(=O)Nc2ccccc2)C(=O)C1=O`, `O=C(CCNS(=O)(=O)c1cccc2nsnc12)N1CC(=O)N(CCc2ccccc2)C(=O)C1` is lower in cytotoxicity: -4.7% for the first, -14.8% for the second.

Going from `CCOc1nc2ccccc2nc1NS(=O)(=O)c1ccccc1` to `CC1(C)Cc2ccccc2-c2nc(NCCO)n(-c3ccccc3)c(=O)c21`, the cytotoxicity falls from 0.8% to -0.1%.

Going from `O=c1[nH]c(NCCCO)nc2c1C1(CCCC1)Cc1ccccc1-2` to `Cc1cc(C)n2nc(SCC(=O)NCc3ccco3)nc2n1`, the cytotoxicity falls from 23.9% to -20.4%.

In the case of `Cc1c(C(=O)OCC(C)C)[nH]c2c1C(=O)CC(c1ccco1)C2` (configuration not stated), the cytotoxicity is reported as 63.7% (active).
With `CCOC(=O)c1[nH]c2c(c1C)C(=O)CC(c1ccco1)C2` (configuration not stated) the cytotoxicity was 70.2% (active).
In the case of `Cc1c(C(=O)OC2CCCC2)[nH]c2c1C(=O)CC(c1ccco1)C2` (configuration not stated), the cytotoxicity is reported as 79.3% (active).
In the case of `CSCCOC(=O)c1[nH]c2c(c1C)C(=O)CC(c1ccco1)C2` (configuration not stated), the cytotoxicity is reported as 64.9% (active).
For `O=C(Nc1nnc(C2CC2)o1)c1ccc(S(=O)(=O)N2CCCc3ccccc32)cc1`, the cytotoxicity was 73.6% (active).
With `COc1ccc(-c2nnc(NC(=O)c3ccc(S(=O)(=O)N4CCCc5ccccc54)cc3)o2)cc1` the cytotoxicity was 53.1% (active).
In the case of `Cc1cccc(CN2CCN(C(c3ccccc3)c3ccc(Cl)cc3)CC2)c1` (configuration not stated), the cytotoxicity is reported as 95.1% (active).
For `OCCOCCN1CCN(C(c2ccccc2)c2ccc(Cl)cc2)CC1` (configuration not stated), the cytotoxicity was 50.4% (active).
In the case of `CC1CCCCN1S(=O)(=O)c1ccc(C(=O)Nc2nnc(-c3ccccc3Cl)o2)cc1` (configuration not stated), the cytotoxicity is reported as 57.4% (active).
With `CCC1CCCCN1S(=O)(=O)c1ccc(C(=O)Nc2nnc(-c3ccccc3Cl)o2)cc1` (configuration not stated) the cytotoxicity was 67.6% (active).
In the case of `CC1(C)COCN1S(=O)(=O)c1ccc(C(=O)Nc2nnc(-c3ccc(Cl)s3)o2)cc1`, the cytotoxicity is reported as 95.1% (active).
For `CC1CCCCN1S(=O)(=O)c1ccc(NC(=O)c2cccs2)cc1` (configuration not stated), the cytotoxicity was 52.1% (active).
In the case of `C=CCOC(=O)c1[nH]c2c(c1C)C(=O)CC(c1ccco1)C2` (configuration not stated), the cytotoxicity is reported as 74.9% (active).
In the case of `C/C=C/COC(=O)c1[nH]c2c(c1C)C(=O)CC(c1ccco1)C2` (configuration not stated), the cytotoxicity is reported as 63.7% (active).
For `CC1(C)CC(n2c(NCCO)nc3c(c2=O)C2(CCCC2)Cc2ccccc2-3)CCO1` (configuration not stated), the cytotoxicity was 56.4% (active).
With `Cn1c(NCCCO)nc2c(c1=O)C1(CCCCC1)Cc1ccccc1-2` the cytotoxicity was 53.9% (active).
With `COc1cccc(OCc2nc3ncc(Br)cc3[nH]2)c1` the cytotoxicity was 61.9% (active).
